Records with an inconclusive call do not appear. A call without a number means that no potency is given here. A structure can be active in one record and inactive in another. Calls of active or inactive are those of the source. Calls come from the whole dose curve; as a rule, active = well fitted cell-killing curve with a large enough effect; inconclusive = small, poorly fitted or top-dose-only effect, or effect the other way; inactive = flat fitted curve, though single readings scatter.
Potency is the fitted concentration of half-maximal effect.

For the first assay, the system named is JEG-3. Kind of assay: Primary qHTS to identify gynecologic anti-cancer compounds using libraries of approved drugs and bioactive compounds (AID 1345084). Note: nearly all actives have a fitted effect of over 55% in size. The conditions noted are these: Gynecologic cancer cell panel viability, ATPlite luminescence, 48 h; series mostly up to 57.5 µM. The method, boiled down:
(§1)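 Cells, 1,000 per well, plated 16 h, then exposed 48 h at 37 C to compounds. Viability by ATPlite luminescence after 15 min at room temperature.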
Regarding `COc1ccc2cc1Oc1ccc(cc1)C[C@H]1c3c(cc4c(c3Oc3cc5c(cc3OC)CCN(C)[C@@H]5C2)OCO4)CCN1C`, the Potency entry is “inactive”.
As to `CC[C@H]1CN2CCc3cc(OC)c(OC)cc3[C@@H]2C[C@@H]1C[C@H]1NCCc2cc(OC)c(OC)cc21`, the Potency was 11.2 µM (active).
As to `C[C@H](N)[C@H](O)c1cccc(O)c1`, the Potency result was “inactive”.
`COC(=O)C1=C(C)NC(C)=C(C(=O)OC)C1c1ccccc1[N+](=O)[O-]`: the Potency entry is “inactive”.
With `Cc1cc(O)cc2c1O[C@](C)(CCC[C@H](C)CCC[C@H](C)CCCC(C)C)CC2`, the Potency result is “inactive”.
On to `CCCCN(CCCC)CC(O)c1cc(Cl)cc2c1-c1ccc(Cl)cc1/C2=C/c1ccc(Cl)cc1` (stereo unspecified), for which the Potency result is “inactive”.
Still for that read-out and setting: as for `CC(=O)NC(Cc1ccccc1)C(=O)O` (stereo unspecified), the entry is “inactive”; as for `CC(=O)OCC(=O)[C@@]1(O)CC[C@H]2[C@@H]3CCC4=CC(=O)CC[C@]4(C)[C@H]3C(=O)C[C@@]21C`, “inactive”; as for `CNCC(O)c1ccc(O)c(O)c1` (stereo unspecified), “inactive”.
For the compound `CC[C@@]1(c2ccccc2)NC(=O)N(C)C1=O`, the Potency entry is “inactive”.

The next assay concerns OV90. The description is as above. The settings on record: Gynecologic cancer cell panel viability, ATPlite luminescence, 48 h; series mostly up to 57.5 µM. The method, boiled down:
as §1
With `NC(=O)NC(=O)Cc1ccccc1`, the Potency entry was “inactive”.
With `NC(=O)NNc1ccccc1`, the Potency result is “inactive”.
`N[C@H](C(=O)O)c1ccc(O)cc1`: the Potency entry is “inactive”.
With `Nc1ccc(S(=O)(=O)NC(=O)c2ccccc2)cc1`, the Potency entry is “inactive”.
Turning to `CCN(CC)CCNC(=O)c1c(C)[nH]c(/C=C2\C(=O)Nc3ccc(F)cc32)c1C`, the Potency is 10 µM (active).
Take `N[C@H]1C(O)O[C@H](CO)[C@@H](O)[C@@H]1O` (stereo partly specified): the Potency result was “inactive”.
As to `O=S(=O)(O)NC1CCCCC1`, the Potency entry is “inactive”.
Regarding `OC[C@H]1O[C@@H](O[C@@H]2[C@@H](CO)O[C@](O)(CO)[C@H]2O)[C@H](O)[C@@H](O)[C@H]1O`, the Potency result was “inactive”.
On the same count and under the same terms, as for `CN(C)CCCO[C@@H]1[C@H]2OC(C)(C)O[C@H]2O[C@@H]1C(O)CO` (stereo partly specified), the entry is “inactive”.
As for `C[C@@H]1CC[C@@]2(OC1)O[C@H]1C[C@H]3[C@@H]4CC[C@H]5C[C@@H](O)CC[C@]5(C)[C@H]4CC(=O)[C@]3(C)[C@H]1[C@@H]2C`, the activity change, negative = cytotoxicity was 12.9% [at 6.55 µM] (inactive).
For `CC1=C(CC(=O)O)c2cc(F)ccc2/C1=C\c1ccc(S(C)=O)cc1` (stereo unspecified), the Potency result was “inactive”.
Regarding `COCCOC(=O)C1=C(C)NC(C)=C(C(=O)OC/C=C/c2ccccc2)C1c1cccc([N+](=O)[O-])c1` (stereo unspecified), the Potency entry was “inactive”.
`CC(=O)O[C@@]12CO[C@@H]1C[C@H](O)[C@@]1(C)C(=O)[C@H](O)C3=C(C)[C@@H](OC(=O)[C@H](O)[C@@H](NC(=O)OC(C)(C)C)c4ccccc4)C[C@@](O)([C@@H](OC(=O)c4ccccc4)[C@H]21)C3(C)C`: the Potency result is “inactive”.
As to `C[C@H]1O[C@@H](n2cc(F)c(=O)[nH]c2=O)[C@H](O)[C@@H]1O`, the Potency result was “inactive”.
The same measure, in the same setting: the value for `O=S(=O)(O)c1cc(I)c(O)c2ncccc12` was “inactive”.
For the compound `CN1[C@@H]2CC(OC(=O)[C@H](CO)c3ccccc3)C[C@H]1[C@@H]1O[C@@H]12` (stereo partly specified), the Potency result was “inactive”.
Same read-out and setting: the value for `CC1(C)OC(=O)NC1=O` was “inactive”; that for `CCCCCCCCCCCCCCCCCCOCC(O)CO` (stereo unspecified) was “inactive”; that for `CC(=O)CCC(=O)O` was “inactive”.
As for `C=CCn1c(=O)n([C@@H]2O[C@H](CO)[C@@H](O)[C@H]2O)c2nc(N)[nH]c(=O)c21`, the Potency entry is “inactive”.
Take `CC1(C)CO[C@@H](CC(=O)O)CN1`: the Potency result is “inactive”.
In the case of `CC(=O)Oc1c(C)c(C)c2c(c1C)CC[C@@](C)(CCC[C@H](C)CCC[C@H](C)CCCC(C)C)O2`, the Potency result was “inactive”.
On to `COc1ccc2cc1Oc1ccc(cc1)C[C@H]1c3c(cc4c(c3Oc3cc5c(cc3OC)CCN(C)[C@@H]5C2)OCO4)CCN1C`, for which the Potency was 10 µM (active) and inactive.
On to `C[C@H](N)[C@H](O)c1cccc(O)c1`, for which the Potency entry is “inactive”.
`COC(=O)C1=C(C)NC(C)=C(C(=O)OC)C1c1ccccc1[N+](=O)[O-]`: the Potency entry was “inactive”.
Consider `Cc1cc(O)cc2c1O[C@](C)(CCC[C@H](C)CCC[C@H](C)CCCC(C)C)CC2`, for which the Potency result is “inactive”.
As for `CCN(CC)CCCC(C)Nc1c2ccc(Cl)cc2nc2ccc(OC)cc12` (stereo unspecified), the Potency was 8.91 µM (active).
With `CC(=O)NC(Cc1ccccc1)C(=O)O` (stereo unspecified), the Potency entry is “inactive”.
For `CC(=O)OCC(=O)[C@@]1(O)CC[C@H]2[C@@H]3CCC4=CC(=O)CC[C@]4(C)[C@H]3C(=O)C[C@@]21C`, the Potency entry is “inactive”.
`CNCC(O)c1ccc(O)c(O)c1` (stereo unspecified): the Potency entry is “inactive”.
In the case of `CC[C@@]1(c2ccccc2)NC(=O)N(C)C1=O`, the Potency result is “inactive”.
